Several values for one entry are separate records, joined by “and”; a condition that tells them apart may be missing. Equal entries are not always repeated. Inconclusive results are not listed. Activity calls are given as the source filed them. Unless noted, calls come from the whole dose curve; as a rule, active = well fitted curve in the direction sought with a large enough effect; inconclusive = small, poorly fitted or top-dose-only effect, or another doubt; inactive = no such curve, though single readings can be large; an effect the other way counts as inactive or inconclusive.

The text below walks through data of PubChem BioAssay (NCATS).

Test [1] can be described thus: qHTS assay for small molecule antagonists of peroxisome proliferator-activated receptor delta signaling (AID 588535).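 Note: cells co-treated with a PPAR-delta agonist as stimulator during compound exposure.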 The note with it: HEK293T PPARd-UAS-bla, beta-lactamase FRET ratio, 18 h; 460 nm channel. In outline:
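Titrations were run on PPAR-delta-UAS-bla HEK293T cells in charcoal/dextran-stripped serum, incubated 18 h at 37 C. CCF4 fluorescence (460/530 nm) after 2 h RT; Hill equation yields IC50 and maximal response.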
On the technique in general: qHTS replaces the single test concentration by a dilution series.

The target of test [2] is Peroxisome proliferator-activated receptor gamma (Homo sapiens) (UniProt P37231). Description: qHTS assay for small molecule agonists of peroxisome proliferator-activated receptor gamma signaling (AID 588536; active = well fitted curve in the direction sought with a large enough effect in the signal ratio, with a control signal flat, not every such curve was filed as active; the % refers to the signal ratio). The note with it: HEK293 PPARg-UAS-bla, beta-lactamase ratio, 16 h, percent of rosiglitazone response, DMSO as zero; series mostly up to 76.7 µM. The essentials: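 Using GeneBLAzer HEK293 cells, response was quantified by CCF4 fluorescence and normalized between basal DMSO (0%) and rosiglitazone 2 uM (100%); curves yielded half-maximal stimulation concentration and efficacy.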

The target in test [3] is Vitamin D3 receptor (Homo sapiens) (UniProt P11473). The test can be described thus: qHTS assay for small molecule antagonists of vitamin D receptor signaling (AID 588541; calls by dose curve;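 note: receptor activated by calcitriol during compound treatment; % is set by controls: 0 for no effect and ±100 for the full control effect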). The following applies: HEK293T VDR-UAS-bla, beta-lactamase ratio, antagonist mode; series mostly up to 76.7 µM. The essentials: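 Antagonist-mode beta-lactamase reporter assay: HEK293T VDR-UAS-bla cells were exposed to titrated compound alongside 1-alpha,25-dihydroxyvitamin D3 at 3 nM final for 16 h. Values were normalized to the 50 nM agonist control and DMSO basal, with IC50 and efficacy from Hill equation fits.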

Test [4] has the same target. Description: qHTS assay for small molecule agonists of vitamin D receptor signaling (AID 588543; calls by dose curve). The note with it: HEK293T VDR-UAS-bla, beta-lactamase ratio, 16 h; series mostly up to 76.8 µM. The essentials:
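Agonist-mode beta-lactamase reporter: HEK293T VDR-UAS-bla cells in charcoal-stripped 2% FBS, compound series 16 h 37 C, CCF4 2 h RT. EC50 from Hill fit, scaled against DMSO and 50 nM calcitriol control.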

Test [5] is described as follows: qHTS assay for small molecule agonists of retinoid X receptor alpha signaling (AID 588544; calls by dose curve). The note with it: HEK293T RXRa-UAS-bla, beta-lactamase reporter, 18 h; 530 nm emission.
Test [6] concerns the target Thyroid hormone receptor beta (Homo sapiens) (UniProt P10828). The test can be described thus: qHTS assay for small molecule agonists of thyroid hormone receptor beta signaling (AID 588545; calls by dose curve;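 note: 0% = DMSO only and 100% = 10 nM T3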). The note with it: TR-UAS-bla GripTite HEK 293, beta-lactamase ratio, agonist mode, 18 h; series mostly up to 76.7 µM. The essentials:
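TR-UAS-bla GripTite HEK 293 cells (2500/well, medium with 2% charcoal/dextran FBS) were treated in agonist mode for 18 h at 37 C, titrated. Beta-lactamase was read by CCF4 ratio after 2 h; normalized to 10 nM T3 (100%) and DMSO, Hill-fitted for EC50 and efficacy.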

Test [7] is described as follows: qHTS assay for small molecule antagonists of retinoid X receptor alpha signaling (AID 588546; active = well fitted inhibition curve with a large enough effect in the signal ratio, with a control signal flat, not every such curve was filed as active; the % refers to the signal ratio;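 note: cells stimulated with 9-cis-retinoic acid as agonist; % is set by controls: 0 for no effect and ±100 for the full control effect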). The following applies: HEK293T RXRa-UAS-bla, beta-lactamase ratio, antagonist mode; measured here: W530 green channel, cytotoxicity proxy. In outline:
(§1)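 Beta-lactamase reporter inhibition, read as CCF4 fluorescence ratio (ex 405, em 460/530 nm) after 2 h at RT. HEK293T UAS-bla cells, 2500/well, were stimulated with 9-cis-RA at 500 or 100 nM final alongside test compound for 18 h at 37 C.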

The target of test [8] is Retinoic acid receptor RXR-alpha (Homo sapiens) (UniProt P19793). Described as above. The following applies: HEK293T RXRa-UAS-bla, beta-lactamase ratio, antagonist mode. The essentials: as §1
Test [9] in a line: qHTS assay for small molecule activators of the p53 signaling pathway (AID 651743; active = well fitted activation curve with a large enough effect in the signal ratio, not every such curve was filed as active; the % refers to the signal ratio; note: % of control where 0% means no effect). The note with it: HCT-116 p53RE-bla, beta-lactamase FRET ratio, 16 h; activation: stronger effect = higher value. In outline: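 After 16 hours compound treatment at 37 C, HCT-116 cells stably expressing p53RE-driven beta-lactamase were loaded with LiveBLAzer B/G FRET substrate for 2 hours at room temperature. Fluorescence intensity served as the p53 activation read-out.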

Test [10] is described as follows: qHTS assay for small molecule activators of the nuclear factor-kappa B (NF-kB) signaling pathway (AID 651749; active = well fitted activation curve with a large enough effect in the signal ratio; the % refers to the signal ratio; note: % of control where 0% means no effect). The note with it: NF-kB-bla ME-180 cells, beta-lactamase FRET ratio, 16 h; activation: stronger effect = higher value. The essentials: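 Activation measured after 16 hr compound treatment at 37C, 5% CO2, of 2,000 ME-180 cells/well stably expressing an NF-kB response element–driven beta-lactamase reporter, via FRET-disruption fluorescence.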

The nature of test [11]: qHTS assay for environmental chemicals that activate the Aryl hydrocarbon Receptor (AhR) signaling pathway (AID 651777). Note: % of control where 0% means no effect; nearly all actives have a fitted effect of over 15% in size. The following applies: 1A2-DRE human hepatoma cells, luciferase, 24 h; activation: stronger effect = higher value. The essentials:
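Concentration–response screening used 1,200 1A2-DRE cells per well, 24 hr compound exposure (37 C, 5% CO2), and One-Glo luminescence as the AhR-driven CYP1A2 reporter signal.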

Test [12] in a line: qHTS assay for small molecule agonists of the antioxidant response element (ARE) signaling pathway measured by Nrf2-dependant transcriptional activity (AID 720636; active = well fitted curve in the direction sought with a large enough effect in the repeat runs; an effect the other way counts as inactive or inconclusive;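 note: HepG2 cells with an ARE-driven luciferase reporter; % of control where 0% means no effect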). The following applies: ARE-luc HepG2, Nrf2 luciferase reporter, 16 h; series mostly up to 92.4 µM. The essentials:
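Attachment 6 hr at 37 C, then compound versus DMSO vehicle for 16 hr in ARE-luc HepG2 cells (1% dialyzed FBS); luminescence recorded 30 min after ONE-Glo addition at room temperature.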

The nature of test [13]: qHTS assay for small molecule agonists of the antioxidant response element (ARE) signaling pathway measured by Nrf2-dependant transcriptional activity - cell viability counter screen (AID 720653; active = well fitted curve in the direction sought with a large enough effect in the repeat runs; an effect the other way counts as inactive or inconclusive; note: % is set by controls: 0 for no effect and ±100 for the full control effect). The following applies: ARE-bla HepG2 viability, CellTiter-Glo ATP luminescence, 16 h; max response: stronger effect = lower value. The essentials:
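Cytotoxicity counter screen: intracellular ATP quantified by CellTiter-Glo luminescence in the same ARE-bla HepG2 plates, after 16 h compound exposure and a 2 h beta-lactamase substrate step.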

Test [14] is described as follows: qHTS assay for cell viability of HEK293 cells (AID 743288). Note: % is set by controls: 0 for no effect and ±100 for the full control effect; nearly all actives have a fitted effect of over 50% in size. The following applies: ATP luminescence (CellTiter-Glo), 18 h; max response: stronger effect = lower value. The essentials: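 Readout is luciferase-coupled ATP content (CellTiter-Glo luminescence, 30 min room temperature) as a measure of metabolically competent cells. Parental HEK293 cells were plated 5 h or more before compound addition, then treated 18 h at 37 C.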

Test [15] can be described thus: qHTS assay for cell viability of the p53RE-bla HCT-116 cell line (AID 743292). Note: nearly all actives have a fitted effect of over 55% in size. Note: potency is the fitted concentration of half-maximal effect. The following applies: p53RE-bla HCT-116 viability, ATP luminescence, 16 h; series mostly up to 95 µM. In outline:
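Compound-exposed HCT-116 (p53RE-bla) cells, 4,000 per well, were kept 16 h at 37 C following a 5 h preincubation. Cell number was estimated from total ATP by CellTiter-Glo luminescence read after 30 min at room temperature.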

In test [16] the target is Nuclear receptor subfamily 1 group I member 2 (Rattus norvegicus) (UniProt Q9R1A7). Description: qHTS assay for small molecule activators of the rat pregnane X receptor (rPXR) signaling pathway (AID 651751; call rule not given here; note: 0% is about no effect). The note with it: rPXR reporter cells, luciferase (One-Glo), 24 h.
The nature of test [17]: qHTS assay for small molecule activators of the human pregnane X receptor (PXR) signaling pathway (AID 720659; call rule not given here; note: 0% is about no effect). The note with it: DPX-2 HepG2 CYP3A4-luciferase, 24 h; series mostly up to 92.3 µM.
Test [18] has as its target Peroxisome proliferator-activated receptor gamma (Homo sapiens) (UniProt P37231). Description: qHTS assay for small molecule antagonists of peroxisome proliferator-activated receptor gamma signaling (AID 588537; active = well fitted inhibition curve with a large enough effect in the signal ratio, with a control signal flat, not every such curve was filed as active; the % refers to the signal ratio;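 note: reporter cells co-stimulated with 50 nM rosiglitazone agonist during compound treatment; % of control where 0% means no effect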). The following applies: HEK293 PPARg-UAS-bla, beta-lactamase ratio, antagonist mode; series mostly up to 76.8 µM. The essentials: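 Antagonist-mode β-lactamase reporter screen run as a titration series. HEK293 PPARγ-UAS-bla cells are stimulated with rosiglitazone (50 nM final) for 16 h, then CCF4 is read at 460/530 nm. Data are scaled between DMSO and rosiglitazone and fitted to the Hill equation.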

The target of test [19] is Retinoic acid receptor RXR-alpha (Homo sapiens) (UniProt P19793). Description: qHTS assay for small molecule agonists of retinoid X receptor alpha signaling (AID 588544). The following applies: HEK293T RXRa-UAS-bla, beta-lactamase reporter, 18 h; series mostly up to 76.7 µM.
Test [20] has as its target Peroxisome proliferator-activated receptor alpha (Homo sapiens) (UniProt Q07869). The test can be described thus: qHTS assay for small molecule agonists of the peroxisome proliferator-activated receptor alpha (PPARalpha) signaling pathway (AID 651778). Note: % of control where 0% means no effect. The note with it: PathHunter PPARalpha complementation, chemiluminescence, 6 h; max response: stronger effect = higher value. In outline:
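Chemiluminescence from complemented enzyme reported PPARalpha activation in cells after 6 hr of compound treatment at 37 C. The detection reagent was incubated for 60 min at room temperature, and compounds were scored as agonists.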

Vitamin D3 receptor (Homo sapiens), sequence (P11473 whole entry, looked up): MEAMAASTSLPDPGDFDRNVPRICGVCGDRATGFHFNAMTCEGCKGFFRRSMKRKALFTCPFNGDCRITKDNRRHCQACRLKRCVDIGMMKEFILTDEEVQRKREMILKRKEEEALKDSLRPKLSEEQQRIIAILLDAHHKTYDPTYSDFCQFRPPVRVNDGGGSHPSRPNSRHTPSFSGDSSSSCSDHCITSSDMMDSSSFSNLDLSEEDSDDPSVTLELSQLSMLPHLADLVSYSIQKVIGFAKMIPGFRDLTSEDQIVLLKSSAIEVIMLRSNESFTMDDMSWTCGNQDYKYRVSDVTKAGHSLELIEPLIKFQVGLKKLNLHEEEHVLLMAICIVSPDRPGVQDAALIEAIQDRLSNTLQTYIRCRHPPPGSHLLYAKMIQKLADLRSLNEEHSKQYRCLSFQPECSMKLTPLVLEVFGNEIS
Thyroid hormone receptor beta (Homo sapiens), sequence (P10828 whole entry, looked up): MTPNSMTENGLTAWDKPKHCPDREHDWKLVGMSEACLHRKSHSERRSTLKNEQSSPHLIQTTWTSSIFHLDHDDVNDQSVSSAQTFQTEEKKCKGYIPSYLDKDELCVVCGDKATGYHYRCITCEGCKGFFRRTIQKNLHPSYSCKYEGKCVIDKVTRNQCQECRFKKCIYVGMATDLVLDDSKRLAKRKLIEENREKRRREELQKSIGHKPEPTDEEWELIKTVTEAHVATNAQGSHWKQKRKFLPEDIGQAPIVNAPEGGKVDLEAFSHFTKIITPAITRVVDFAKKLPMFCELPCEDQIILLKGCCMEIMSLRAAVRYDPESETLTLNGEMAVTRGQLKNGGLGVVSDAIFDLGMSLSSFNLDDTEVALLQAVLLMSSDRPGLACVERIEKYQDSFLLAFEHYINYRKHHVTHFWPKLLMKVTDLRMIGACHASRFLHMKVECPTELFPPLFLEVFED
Peroxisome proliferator-activated receptor alpha (Homo sapiens), sequence (Q07869 whole entry, looked up): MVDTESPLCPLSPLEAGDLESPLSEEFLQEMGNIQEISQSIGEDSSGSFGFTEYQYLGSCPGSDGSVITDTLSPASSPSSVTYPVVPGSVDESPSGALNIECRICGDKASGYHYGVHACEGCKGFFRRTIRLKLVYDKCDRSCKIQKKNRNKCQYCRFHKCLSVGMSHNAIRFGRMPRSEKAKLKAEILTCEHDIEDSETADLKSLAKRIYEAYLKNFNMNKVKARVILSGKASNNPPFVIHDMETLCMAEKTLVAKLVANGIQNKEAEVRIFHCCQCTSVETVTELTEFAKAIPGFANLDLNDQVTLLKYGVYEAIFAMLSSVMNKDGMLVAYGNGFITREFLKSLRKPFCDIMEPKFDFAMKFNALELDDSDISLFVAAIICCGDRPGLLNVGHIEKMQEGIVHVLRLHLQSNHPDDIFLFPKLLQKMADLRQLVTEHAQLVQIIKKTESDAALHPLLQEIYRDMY
Peroxisome proliferator-activated receptor gamma (Homo sapiens), sequence (P37231 whole entry, looked up): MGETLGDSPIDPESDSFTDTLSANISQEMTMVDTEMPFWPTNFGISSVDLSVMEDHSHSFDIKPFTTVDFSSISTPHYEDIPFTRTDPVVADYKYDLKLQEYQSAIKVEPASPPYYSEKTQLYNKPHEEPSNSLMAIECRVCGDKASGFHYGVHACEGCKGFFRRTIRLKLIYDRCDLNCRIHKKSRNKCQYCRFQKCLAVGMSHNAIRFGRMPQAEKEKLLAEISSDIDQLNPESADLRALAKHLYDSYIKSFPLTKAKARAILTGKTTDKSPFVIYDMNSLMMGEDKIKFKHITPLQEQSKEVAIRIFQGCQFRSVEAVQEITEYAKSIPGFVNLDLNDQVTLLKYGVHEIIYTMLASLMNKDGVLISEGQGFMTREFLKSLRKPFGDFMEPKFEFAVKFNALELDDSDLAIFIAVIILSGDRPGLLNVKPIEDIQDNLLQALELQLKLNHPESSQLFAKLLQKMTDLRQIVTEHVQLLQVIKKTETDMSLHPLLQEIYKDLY
Retinoic acid receptor RXR-alpha (Homo sapiens), sequence (P19793 whole entry, looked up): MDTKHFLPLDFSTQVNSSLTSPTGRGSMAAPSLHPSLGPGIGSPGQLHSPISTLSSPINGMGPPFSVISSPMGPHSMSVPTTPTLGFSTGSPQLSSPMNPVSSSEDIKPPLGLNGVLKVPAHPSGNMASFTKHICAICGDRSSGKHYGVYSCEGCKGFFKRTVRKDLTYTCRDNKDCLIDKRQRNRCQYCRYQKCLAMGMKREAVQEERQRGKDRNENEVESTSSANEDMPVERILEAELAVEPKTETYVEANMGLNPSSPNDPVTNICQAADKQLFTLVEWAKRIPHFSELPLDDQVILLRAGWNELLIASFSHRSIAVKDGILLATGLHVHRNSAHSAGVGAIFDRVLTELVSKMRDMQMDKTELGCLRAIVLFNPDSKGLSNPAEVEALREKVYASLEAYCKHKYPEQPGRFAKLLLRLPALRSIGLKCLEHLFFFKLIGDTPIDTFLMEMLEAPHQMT
Nuclear receptor subfamily 1 group I member 2 (Rattus norvegicus), sequence (Q9R1A7 whole entry, looked up): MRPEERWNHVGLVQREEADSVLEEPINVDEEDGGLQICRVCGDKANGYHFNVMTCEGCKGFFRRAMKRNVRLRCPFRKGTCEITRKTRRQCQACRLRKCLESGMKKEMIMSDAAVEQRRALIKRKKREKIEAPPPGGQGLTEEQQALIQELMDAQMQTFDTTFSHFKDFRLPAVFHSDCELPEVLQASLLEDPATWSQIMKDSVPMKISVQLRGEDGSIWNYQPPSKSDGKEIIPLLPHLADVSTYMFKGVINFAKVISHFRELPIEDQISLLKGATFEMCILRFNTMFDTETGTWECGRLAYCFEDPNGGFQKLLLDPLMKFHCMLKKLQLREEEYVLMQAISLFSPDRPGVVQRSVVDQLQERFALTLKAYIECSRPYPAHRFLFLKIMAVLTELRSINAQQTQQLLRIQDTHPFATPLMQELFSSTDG

On to `CC(C)=CCC[C@@H](C)[C@H]1CC[C@@]2(C)C3=C(CC[C@]12C)[C@@]1(C)CC[C@H](O)C(C)(C)[C@@H]1CC3`, for which the max response in test [1] is 37.7%; in [5], -27.3%; in [7], 0.0546%; in [8], 8.2% (inactive); in [13], 3.07% (inactive); in [14], -4.2% (inactive). For the same molecule, in [16], the max response is 0.187% (inactive). Besides, the outcome in test [2], in [4] and in test [17] was inactive. Besides, the Potency result in [3], in [6], in [12] and in test [15] was “inactive” throughout. For the same molecule, the activation in [9] was 2.67% (inactive); in [10] it was 1.26% (inactive); in [11], 1.89% (inactive).

For the molecule `CC(C)CCCCCOC(=O)CS`, the outcome in test [2] and in [17] was inactive. Also, the Potency entry in [18], in test [19], in [6], in test [12] and in test [15] was “inactive” each time. For the same molecule, the max response is -0.354% in test [5]; -2.29% in test [7]; -5.77% (inactive) in test [8]; -0.966% (inactive) in test [13]; -8.32% (inactive) in test [14]; -1.37% (inactive) in [16]. In addition, the activation was 3.32% (inactive) in [10] and -0.874% (inactive) in test [11].

For `CCCCOC(=O)[C@@H](C)Oc1ccc(Oc2ccc(C(F)(F)F)cn2)cc1`, the max response was 35.2% and 48.6% in test [1]; -3.89% and -1% in test [5]; -5.61% and -1.04% in [7]; 9.28% (inactive) and -16% (inactive) in test [8]; -0.0053% (inactive) and -0.638% (inactive) in test [20]; -10.9% (inactive) and -13.9% (inactive) in test [13]. Also, the max response in test [14] was -10% (inactive) and -13.5% (inactive); in test [16], -5.37% (inactive) and -2.58% (inactive). The outcome in test [2] and in [4] was inactive. In addition, the Potency entry in [18], in test [3], in test [19], in [6], in test [12] and in [15] was “inactive” throughout. In addition, the activation is -5.64% (inactive) and -5.4% (inactive) in test [9]; -0.296% (inactive) and -2.63% (inactive) in test [10]; -0.836% (inactive) and 0.498% (inactive) in test [11].

Turning to `C/C=C/C/C=C\CCCCCCCCOC(C)=O`, the max response was 15.9% in [1]; -14.4% in [5]; -5.66% in [7]; -1.2% (inactive) in test [20]; 5.44% (inactive) in test [13]; 0.639% (inactive) in test [14]. Also, the max response in [16] was 0.0563% (inactive). Also, the outcome in test [2], in test [4] and in test [17] was inactive. The Potency result in [18], in test [3], in test [19], in test [6], in test [12] and in [15] was “inactive” throughout. The activation in test [9] was -0.736% (inactive); in test [10], -0.792% (inactive); in test [11], 1.59% (inactive).

On to `CCCN(CCC)c1c([N+](=O)[O-])cc(C(F)(F)F)c(N)c1[N+](=O)[O-]`, for which, in test [4], the result was inactive. Also, the Potency entry in [6] was “inactive”. Further, the max response in test [7] was -8.88%; in test [8], -37.1% (inactive); in test [13], -7.36% (inactive); in [14], -20.5% (inactive). Besides, in [11], the activation is 2.99% (inactive). Also, the Potency in test [15] was 50.1 µM (active).

For the molecule `COC(=O)C1CCC(C(=O)OC)CC1` (stereo unspecified), the max response in test [1] was 36.1%; in [5], -4.14%; in test [7] it was -8.09%; in test [8] it was -11.5% (inactive); in test [20] it was 3.84% (inactive); in test [13], 1.5% (inactive). In addition, the values for the max response in [14] and in [16] were -13.8% (inactive) and 2.13% (inactive), respectively. Besides, the outcome in test [2] and in test [4] was inactive. In addition, the Potency entry in [18], in test [19], in test [6], in test [12] and in test [15] was “inactive” throughout. Also, the activation in test [9] was 8.46% (inactive); in [10] it was -2.67% (inactive); in test [11], 0.798% (inactive).
